L major viab – Leishmania major promastigote growth inhibition, primary screen. Leishmania major promastigotes, resazurin fluorescence viability. inhibition, % at 10 µM. 200,000 tested, 9% active. AID 1063, 2008; in the data active means inhibition above about 50%;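 further: promastigotes grown with compound for 44 hours at 28 °C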
Insulin prom inh – inhibitors of insulin promoter-driven GFP, primary screen, imaging, TRM-6 cells (human fetal islet line), eGFP reporter, cell count | reporter expression induced with tamoxifen | 130,000 tested, 0.9% active | inhibition, % at 2 µM;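 active means inhibition above the mean plus 3 SD, with well images judged a real hit on visual review, cut at about 60% in these data, passing the limit was not always enough; inconclusive means inhibition over the cutoff but images rejected on review; inactive means inhibition not above the cutoff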
PTEN del growth – growth suppression of PTEN-null HCT116, primary screen, cell-based, CellTiter-Glo; HCT116 PTEN-null viability, 60 h; active compounds read low; viability, % at 10 µM; 140,000 tested, 1.2% active; AID 827, 2007;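 active means viability at or below a set limit, 4 SD under the median of all tested compounds, cut at about 3.7% in these data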;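 further: PTEN knockout HCT116 line with beta catenin targeted HCT116 as companion control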
Ins promoter up – insulin promoter activators in MIN6 cells, imaging, high-content screening, mouse beta cells; 190,000 tested, 0.3% active; z-score at 5 µM; MIN6 insulin promoter-GFP reporter; active compounds read high; AID 1625, 2009;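 active means z-score above 3 at 5 µM with at least 500 cells counted in the well; inconclusive means wells under 500 cells, flagged as cytotoxic or low count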
Autophagy mod – autophagy modulators in MEF cells, primary screen, imaging, high-content, MEF GFP-LC3. calls only at 10 µM (by protocol). MEF GFP-LC3 puncta imaging; test concentration mostly 10 µM. 190,000 tested, 0.98% active. AID 463193, 2010;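 active means percentage of spot-positive cells more than 3 SD above its plate mean, without a fluorescence outlier flag or 80% toxicity; inconclusive means no clear call, values can overlap the other calls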;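 further: spot-positive cell cutoff set from DMSO-treated cells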
HCT116 bCat-KO – primary screen for growth suppressors in beta-catenin knockout HCT116 cells (colon tumor, human); HCT116 beta-catenin knockout viability, CellTiter-Glo, 60 h; active compounds read low; viability, % at 10 µM; 140,000 tested, 1.5% active; AID 818, 2007;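 active means viability at or under a set limit, the compound median less 4 SD, cut at about 6% in these data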;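 further: 0% = Hyamine 1622 control at 20 µM and 100% = untreated cell control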
An asterisk follows results filed as active; i = inactive; ? = inconclusive; nt = not tested or not shown; + = active, no number. An excerpt weighted towards active compounds, which were near 9.6% of everything screened.

SMILES	L major viab	Insulin prom inh	PTEN del growth	Ins promoter up	Autophagy mod	HCT116 bCat-KO
CC(C)CCN1CCN(Cc2ccc3nsnc3c2)CC1CCO (stereo unspecified)	41	nt	nt	-0.29	i	nt
CC(C)C1NC(=S)N(C2CCCCC2)C1=O (stereo unspecified)	-6	17	93	0.79	i	91
COc1ccccc1Nc1ccc(C(=O)NC2CCCCC2)cn1	-4	21	117	-0.43	i	98
CCCCN(C)C1CCN(C(=S)Nc2cccc(OC)c2)CC1	80*	nt	nt	0.23	i	nt
CN(C)CCCN1C(=O)c2cccc3c([N+](=O)[O-])ccc(c23)C1=O	100*	i	1.6*	?	i	1.4*
Cc1cccc(NC(=O)c2ccc(CN3CCc4ccccc4C3)cc2)c1C	57*	-12	nt	0.12	i	nt
CCC(=O)Nc1ccc(/C(C)=N/NC(=O)c2c(-c3ccccc3Cl)noc2C)cc1	96*	35	111	0.17	i	103
C#CCNC(=O)C1=C[C@@H](C2CC2)[C@H](CCCO)[C@@H](OCC)O1	0	nt	nt	-0.26	i	nt
COc1ccc(C(c2nnnn2C2CCCC2)N2CCN(C3CCCC3)CC2)cc1OC (stereo unspecified)	83*	21	91	0.15	i	83
Cc1ccc(NC(=O)Nc2ccc(F)cc2F)c(OC(F)F)c1	0	nt	nt	-0.01	i	nt
COc1ccc(C(=O)c2oc3ccccc3c2NC(C)=O)cc1	-5	34	100	0.16	i	92
Cc1ccc(S(=O)(=O)N2Cc3ccccc3CC2C(=O)Nc2ccc3c(c2)OCO3)cc1 (stereo unspecified)	100*	-19	78	0.16	i	85
CCN(CC)S(=O)(=O)c1ccc(Cl)c(NC(=O)CSc2nnc(-c3cccs3)o2)c1	44	0	94	0.57	i	90
COc1cccc(CNS(=O)(=O)c2cc(Br)cc3c2N(C(C)=O)C(C)C3)c1 (stereo unspecified)	5	-23	98	nt	i	79
Cc1cccc(N2C(=O)C(Oc3ccc(Cl)cc3Cl)C2C=O)c1C (stereo unspecified)	100*	10	4	-0.7	i	5.2*
C/C(=N\NC(=O)Cn1c(-c2ccccn2)nc2ccccc21)c1ccccc1	68*	5	89	0.05	i	88
O=C(Nc1ccc2c(c1)OCO2)C1CCN(Cc2cnn(-c3ccccc3)c2-n2cccc2)CC1	98*	-32	61	nt	i	45
O=C(N/N=C/c1ccc(-c2cccc(C(F)(F)F)c2)o1)c1ccccc1O	98*	-12	3.1*	0.1	i	10
O=C(Cn1c(=O)n(CC2CCCO2)c(=O)c2ccccc21)c1ccccc1 (stereo unspecified)	44	13	93	0.75	i	89
Cc1ccc2cccc(SCC(=O)N3CCOCC3)c2n1	-5	-2	109	0.56	i	94
COc1ccc(Br)c2oc(S)cc(=O)c12	-4	71*	91	2.2	i	94
Cc1ccc(NC(=S)/N=C(\N)Nc2nc(C)c3cc(C)ccc3n2)c(C)c1	15	nt	34	-1.7	i	44
COC(=O)C(CCSC)NC(=O)c1cc2c(n(-c3ccccc3)c1=O)CC(C)(C)CC2=O (stereo unspecified)	84*	-8	94	1.6	i	90
Cc1cc(/C=C(\C#N)C(=O)NCc2ccco2)c(C)n1-c1cccnc1	nt	nt	nt	-0.34	nt	nt
CC(C)=CCN1CCN(Cc2nc(-c3ccc(F)cc3)cs2)CC1CCO (stereo unspecified)	nt	nt	nt	-0.33	nt	nt
SMILES	L major viab	Insulin prom inh	PTEN del growth	Ins promoter up	Autophagy mod	HCT116 bCat-KO
O=C(NCCNc1ccc([N+](=O)[O-])cc1C(F)(F)F)c1ccccc1F	42	-19	75	-0.59	i	84
CCC(=O)OCCNc1cc(Sc2nc3ccccc3s2)c2nonc2c1[N+](=O)[O-]	44	-4	3.7*	-1.2	i	4.1*
O=C(O)CCNC(=O)c1ccc(Br)o1	-9	43	100	0.58	i	100
Cc1cccc(OCCN2C(=O)C(=O)c3cc(C)ccc32)c1	0	5	nt	-0.1	+	nt
Cn1c(N)c(C(=O)COC(=O)C2(c3ccc(F)cc3)CCCC2)c(=O)n(C)c1=O	0	nt	107	0.12	i	99
O=C(Nc1ccc(Cc2ccncc2)cc1)c1ccc(S(=O)(=O)N2CCOCC2)cc1	99*	23	49	-0.72	i	39
O=C(NC(Cc1c[nH]c2ccccc12)C(=O)O)c1ccco1 (stereo unspecified)	-4	7	102	1.4	i	90
Cc1cccc(Nc2nnc(SCC(=O)NCc3cccs3)s2)c1C	58*	-11	98	0.04	i	97
CCOC(=O)c1sc(NC(=O)CSc2nc(C)cc(C)n2)c(C#N)c1C	15	-20	83	0.78	i	91
O=C(Nc1nc2ccccc2n1CCN1CCOCC1)c1cn(-c2ccccc2)nc1-c1ccccc1	96*	nt	10	-0.23	+	17
Cc1ccc(C)n1NC(=O)c1ccc(Cl)cc1	-1	71	99	nt	i	98
CC1=NN(C(=O)COc2ccccc2C)C(O)(c2ccc(Cl)cc2)C1 (stereo unspecified)	3	nt	91	-0.21	i	88
CCCc1ncc(C(O)(c2ccccc2)c2ccccc2)n1C	24	nt	nt	-0.47	i	nt
O=C(COC(=O)c1ccc[n+]([O-])c1)Nc1c(Br)cc([N+](=O)[O-])cc1Br	61*	nt	nt	-0.38	i	nt
CCCOc1ccc(C(=O)NNC(=S)NC(=O)c2cc(-c3ccc(Cl)cc3)nc3ccccc23)cc1	2	nt	44	0.11	i	35
Cc1ccc(NC(=O)CCC(=O)NNC(=O)COc2ccccc2)cc1C	-7	-21	101	0.24	i	99
COc1ccc2cc3cc(C(=O)Nc4ccc5c(c4)OCO5)oc3nc2c1	100*	16	63	-0.77	i	59
CCOc1ccccc1CNCCO	-3	-19	107	nt	i	97
C[n+]1c2n(c3ccccc31)N=C(c1ccc(Br)cc1)CS2	97*	nt	21	-2.9	i	10
Cc1nn(-c2ccccc2)c(C)c1/C=N/Nc1nc2ccccc2[nH]1	100*	84*	21	0.1	i	26
COc1ccccc1-c1cc(C(F)(F)F)nc(S(=O)(=O)CCCC(=O)NCc2ccc(F)cc2)n1	4	47	nt	-0.04	i	nt
c1ccc(OCc2noc(CN3CCC(C4CCCCC4)C3)n2)cc1 (stereo unspecified)	55*	nt	nt	-0.01	i	nt
Cc1cc(N/N=C/c2cccc(Cl)c2)nc(NCc2ccccc2)n1	77*	nt	23	nt	i	41
CCN(CC)c1ccc(/C=N/NC(=S)NCc2ccco2)cc1	3	100*	65	-0.18	i	64
COc1cc(OC)c(C2N(C)c3ccccc3N2C)cc1OC	-1	42	96	0.46	i	97
